CendR NRP1 mod: NRP-1/CendR interaction modulation | inhibition, % at 25 µM | FAM-RPARPAR peptide binding to NRP-1, fluorescence polarization | 0.85% of 360,000 active | O14786;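 active = inhibition or corrected inhibition above about 18%, plus a signal ratio from 0.5 to 1.5, limit read from the data, passing the limit was not always enough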
A3A deaminase: human APOBEC3A DNA deaminase inhibition; P31941; recombinant A3A, FAM/TAMRA ssDNA deamination fluorescence; inhibition, % at 20 µM; 0.41% of 330,000 active; AID 493011;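 active = at least 40% inhibition at 20 µM here, with at most 30% in a related deaminase screen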;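 note: plate controls were A3A with DMSO for no effect and wells lacking A3A enzyme for full effect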
Target sequence (P31941 whole entry, looked up): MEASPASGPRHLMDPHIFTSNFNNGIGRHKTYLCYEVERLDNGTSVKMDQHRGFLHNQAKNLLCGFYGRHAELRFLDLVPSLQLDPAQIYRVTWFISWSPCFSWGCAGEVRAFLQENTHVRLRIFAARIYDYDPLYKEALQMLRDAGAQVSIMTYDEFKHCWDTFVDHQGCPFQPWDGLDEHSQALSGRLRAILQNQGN
M18AAP inhibitor: PfM18AAP enzyme inhibition; 1.2% of 290,000 active; AID 1822; recombinant PfM18AAP, H-Glu-NHMec fluorogenic cleavage; inhibition, % at 7.35 µM;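 active = inhibition above the campaign mean inhibition over all tested compounds plus 3 SD, cut at about 28% in these data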;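 note: 0% = plate median of test compound wells and 100% = 2 mM ZnCl2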
A3G deaminase: inhibitors of human APOBEC3G DNA deaminase. inhibition, % at 20 µM. recombinant A3G, ssDNA deamination FAM/TAMRA fluorescence. Q9HC16. 0.28% of 330,000 active. AID 493012;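 active = inhibition of at least 40% at 20 µM, with no more than 30% in the related APOBEC3A deaminase screen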;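 note: plate controls were DMSO wells with A3G for no effect and wells lacking A3G enzyme for full effect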
Target sequence (Q9HC16 whole entry, looked up): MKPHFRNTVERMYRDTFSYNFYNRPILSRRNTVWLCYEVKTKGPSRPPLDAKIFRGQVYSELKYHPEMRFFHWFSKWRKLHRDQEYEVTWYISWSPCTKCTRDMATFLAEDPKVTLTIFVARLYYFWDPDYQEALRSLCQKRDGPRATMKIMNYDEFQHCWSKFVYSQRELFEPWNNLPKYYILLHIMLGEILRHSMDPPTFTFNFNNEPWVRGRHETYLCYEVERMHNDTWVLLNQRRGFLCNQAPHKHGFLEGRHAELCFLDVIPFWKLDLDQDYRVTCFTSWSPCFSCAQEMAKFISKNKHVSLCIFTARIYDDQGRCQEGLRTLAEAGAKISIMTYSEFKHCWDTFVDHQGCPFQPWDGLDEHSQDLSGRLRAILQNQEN
ALR inh: inhibitors of human sulfhydryl oxidase ALR | AID 485317 | 3.8% of 290,000 active | inhibition, % (test concentration not listed) | purified ALR, DTT oxidation, H2O2 HRP-luminol luminescence;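 active = mean replicate inhibition above about 79%, with every replicate also reaching it, limit read from the data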
Yeast superoxide: yeast age-related superoxide inhibition as caloric restriction mimetic; S. cerevisiae aged cells, superoxide DHE fluorescence; hits give low values; superoxide response (% of plate mean), % at 10 µM; 0.18% of 330,000 active; AID 2690;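 active = superoxide response under a set limit, about three screen SD below normal, cut at about 65% in these data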;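 note: yeast aged for seven days with compound at 30 °C before DHE staining; 100% = average MFI of all compound-treated wells on the plate with controls excluded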
The depositor's hits bear a star; ? = inconclusive; · = no result given. Sampled rows, rich in hits. Any-hit rate of the full collection: about 5.2%.

SMILES	CendR NRP1 mod	A3A deaminase	M18AAP inhibitor	A3G deaminase	ALR inh	Yeast superoxide
CCOC(=O)C1CCN(C(=O)CCc2ccc(S(=O)(=O)NCC(C)C)cc2)CC1	-1.3	0.1	4.0	-3.9	-5.0	114.8
COc1cccc(-c2nc(CS(=O)(=O)CC(=O)NCCCOC(C)C)c(C)o2)c1	1.1	-2.3	-0.8	-7.9	93.9*	120.4
CCN(Cc1ccc2c(c1)OCO2)C(=O)CSc1nc(C)nc2sc(C)c(C)c12	7.3	-1.0	·	-7.2	34.3	88.7
C=C(CC[C@@H](O)C(C)(C)O)[C@H]1CC[C@]2(C)[C@@H]1CCC1[C@@]3(C)CCC(=O)C(C)(C)C3CC[C@]12C (stereo partly drawn)	27.6*	0.2	·	6.4	1.1	83.3
Cc1cc(C(=O)NCCCN2CCN(C3CCCCC3)CC2)n(-c2ccccc2)n1	3.3	42.8*	0.3	-5.9	-0.1	112.7
CCCN1C(=O)/C(=C/c2ccccc2OCc2ccc(C(=O)O)cc2)NC1=S	-11.1	-1.5	3.3	-4.5	79.0*	108.3
COc1ccc(C(=O)Cn2cnc3ccc(Cl)cc3c2=O)cc1F	1.1	-3.5	-0.3	-11.5	·	109.8
N#C/C(=C/c1cc(Cl)c(O)c(Cl)c1)C(=O)N1CCCCC1	-1.6	-4.0	4.9	-6.1	36.6	104.5
Cc1c(CC(=O)O)c(=O)oc2c(C)c(OCc3ccccc3)ccc12	7.0	-0.4	-14.8	-6.0	-0.6	109.9
Nc1sc(-c2ccccc2)cc1-c1n[nH]c(=S)n1C1CCCCC1	-13.1	-1.8	3.9	-10.7	97.8*	99.6
COc1cc(/C=N/NC(=O)c2ccc(-n3cccc3)cc2)ccc1O	5.8	-4.9	9.4	-6.2	99.3*	100.1
COC(=O)c1cnc(Oc2ccc(NC(=O)NC(=O)c3ccccc3Cl)cc2)cc1C(F)(F)F	28.6*	1.1	-0.5	0.0	-3.1	101.0
O=C1NCCCc2c1oc1cc(Br)c(O)c(Br)c21	9.5	-5.8	7.3	21.5	98.8*	106.0
COc1ccc(-c2nc3ccccn3c2/N=C/c2ccc(OC)c(OC)c2)cc1O	6.6	-4.7	-2.1	-4.7	·	93.3
Cc1cc(C(=O)CN2C(=O)C3CC=CCC3C2=O)c(C)n1-c1ccccc1 (stereo not drawn)	29.3*	1.2	5.7	-1.4	18.7	100.2
Cc1cnc([N+](=O)[O-])n1CCOC(=O)NC(=O)c1ccc(F)cc1	-9.0	1.6	2.3	-4.0	-6.5	94.2
CC(=O)Nc1ccc(S(=O)(=O)N2CCN=C2SCc2ccccc2C)cc1	4.2	-3.3	1.9	-4.4	97.8*	98.1
COCCSc1nnc(NC(=O)c2cc(C(=O)OC)cc([N+](=O)[O-])c2)s1	9.1	-0.8	-2.4	-4.6	·	104.9
Cc1ccc(NC(=O)c2c(F)cccc2Cl)cc1S(=O)(=O)N1CCOCC1	-7.8	-4.8	·	-9.7	2.2	117.9
COC(=O)[C@@]12CCCCN1[C@H](c1ccc(-c3ccc(F)cc3)c(OC)c1)[C@@H]1C(=O)N(C)C(=O)[C@@H]12	-5.0	-1.4	·	-7.0	-13.9	101.6
CCCn1c(SCC(=O)c2ccc3c(c2)NC(=O)CO3)nc2ccccc21	-6.7	0.4	6.5	0.0	98.8*	92.5
CCOC(=O)C(=NCCCN1CCOCC1)NNc1cccc(C(F)(F)F)c1	17.5	1.4	-2.2	-6.2	98.3*	82.7
O=S(=O)(Nc1ccc(N2CCOCC2)cc1)c1ccc(F)cc1	-9.1	-4.7	2.5	-2.0	?	102.5
COCCCNC(=O)CNC(=O)c1nn(-c2ccc(OC)cc2OC)c(=O)c2ccccc12	-11.0	-1.7	-7.8	-7.7	·	108.9
CC(=O)NC1C(=O)N(CCN2CCOCC2)c2ccc(Br)cc21 (stereo not drawn)	-26.9	0.9	30.2*	-2.9	·	166.2
SMILES	CendR NRP1 mod	A3A deaminase	M18AAP inhibitor	A3G deaminase	ALR inh	Yeast superoxide
Cc1oc2ccc(OC(=O)COc3c(F)c(F)c(F)c(F)c3F)cc2c1C(=O)OC(C)C	2.4	-2.2	3.6	-4.3	-0.3	92.0
NNC(=O)c1cc2c(s1)-c1cc(Cl)ccc1SC2	5.4	-1.6	6.2	-1.5	-16.8	108.6
Cc1ccccc1NC(=O)c1cc(S(=O)(=O)c2ccccc2)ccc1Cl	3.9	3.2	-1.7	-4.2	0.4	113.2
CCN1/C(=C/c2ccc3cc(C)cc(C)c3[n+]2CC)Sc2cc(C)ccc21	-221.2	·	10.1	·	·	·
CCN(CC)C1CCN(C(=O)c2ccc(OC3CCN(CCc4ccccc4)CC3)cc2)C1 (stereo not drawn)	3.6	-4.0	-3.0	-7.1	-2.8	95.0
CCc1nccn1CCC(=O)N1CCCC(Nc2ccc(C(C)C)cc2)C1 (stereo not drawn)	-2.5	-3.3	-10.7	-5.2	68.8	100.6
CCc1ccc(NC(=O)CCn2nc(C)c(S(=O)(=O)N3CCCCC3)c2C)cc1	23.8*	-2.0	2.4	5.3	-4.2	81.0
O=C(O)c1cc(S(=O)(=O)N2CCN(C(c3ccccc3)c3ccccc3)CC2)ccc1Cl	-13.4	0.8	2.9	-6.3	86.7*	92.7
C=CCn1c(Cc2cccs2)nnc1SCC(=O)Nc1ccc(OC)c(OC)c1	-5.1	1.9	0.8	-3.2	-8.4	111.2
Cc1cc(C(=O)CCl)c(C)n1Cc1ccco1	3.2	4.9	-4.3	-4.9	96.8*	102.3
N=C(N)c1ccc(N=Nc2c(O)ccc3c2[nH]c2ccccc23)cc1	72.5*	·	·	·	·	·
COc1cccc(C2C(C#N)=C(N)Oc3cc(N)ccc32)c1OC (stereo not drawn)	-8.1	-2.8	4.7	-13.0	60.9	103.3
Cc1nnc(NC(=O)CSc2ncc(-c3ccccc3)[nH]2)s1	-8.0	0.4	-12.1	-7.7	62.5	107.2
CCCNC(=O)C1(C)CCN(Cc2cc(C)n(C)n2)C1 (stereo not drawn)	6.1	·	·	·	·	·
NC(=O)c1c(NC(=O)c2ccc(F)cc2Cl)sc2c1CCC2	-13.9	-0.8	-0.1	-10.6	92.8*	99.2
COc1ccc(CSCC(=O)N/N=C/c2ccccc2OCc2ccccc2)cc1	-7.3	8.7	6.0	-5.9	-4.2	107.7
COc1ccc(S(=O)(=O)Cc2ccc(C(=O)N3CCN(c4cccc(C)c4)C(C)C3)o2)cc1 (stereo not drawn)	11.0	0.1	-0.3	-1.0	93.5*	86.1
Cc1ccc(NC(=O)CSCC(=O)NC2=NCCS2)cc1	0.7	-2.5	·	-2.0	98.5*	78.0
O=c1[nH]c(SCc2ccccc2Cl)nc2[nH]ncc12	2.4	0.1	48.1*	2.2	-20.3	90.5
O=C(Nc1ccccc1OC(F)F)C1CC(=O)N(Cc2ccccc2)C1 (stereo not drawn)	-1.8	-1.1	·	-6.2	-21.4	101.0
CCCOc1ccc(N2C(=O)CC(N(Cc3ccco3)C(C)=O)C2=O)cc1 (stereo not drawn)	3.7	-1.2	-0.7	-6.5	-11.4	115.1
Clc1ccc(C=NN2CCCCCC2)cc1Cl	6.4	·	·	·	·	·
Cc1occc1C(=O)NC(C)CCc1ccccc1 (stereo not drawn)	24.5*	-0.1	-3.3	-2.3	-4.9	94.9
CC(C)(C)NC(=O)COc1ccc(CNc2ncn[nH]2)cc1	-1.8	-1.8	1.8	-11.0	·	100.2

Bioassay records from PubChem.
